Screening results from PubChem BioAssay.
3CLpro inhibitor – SARS-CoV 3CLpro protease inhibitors, primary screen, biochemical, quenched FRET | inhibition, % at 6 µM | actives 0.14% (n = 290,000) | recombinant SARS-CoV 3CLpro, quenched FRET peptide cleavage | Replicase polyprotein 1ab (Severe acute respiratory syndrome coronavirus), P0C6X7; in the data active means inhibition above about 12%
BJeLR viability – MLPCN primary cell-based screen for lethality selective to Ras in HRASV12 cells; BJeLR (HRASV12) viability, CellTiter-Glo ATP luminescence, 48 h; inhibition, % (concentration not given with the values); AID 1554, 2009; actives 0.17% (n = 300,000); in the data active means inhibition above about 50%; inconclusive means no clear call, values can overlap the other calls
BoNT A protease – BoNT/A light chain protease inhibitors, primary screen, biochemical, flow cytometry, MLPCN library; actives 0.17% (n = 360,000); inhibition, % at 10 µM; AID 588499, 2011; multiplex microsphere protease substrate cleavage
Anthrax LF inh2 – Bacillus anthracis LF protease inhibitors, primary screen, biochemical, multiplex microsphere, MLPCN library; AID 588501, 2011; inhibition, % at 10 µM; actives 0.12% (n = 360,000); multiplex microsphere protease cleavage assay
BoNT F protease – BoNT/F light chain protease inhibitors, primary screen, biochemical, flow cytometry, MLPCN library; inhibition, % at 10 µM; Botulinum neurotoxin type F light chain protease (Clostridium botulinum); AID 588497, 2011; Multiplex microsphere protease cleavage assay; actives 0.22% (n = 360,000); in the data active means inhibition above about 35%, passing the limit was not always enough; inconclusive means no clear call, values can overlap the other calls
Bead autofluor – compound fluorescence in toxin protease inhibitor counterscreen | compound autofluorescence counterscreen, microsphere flow cytometry; active compounds read high | fluorescence intensity (no concentration beside the values) | actives 3.1% (n = 360,000) | AID 624483; in the data active means fluorescence intensity above about 16000; inconclusive means no clear call, values can overlap the other calls
Hits are given with their value; 0 = inactive; ? = inconclusive; - = not tested or not shown. This is a sample that favours compounds with a hit; in the whole collection about 3.6% have one here. Unless noted, no stated cut-off is given here; in the data, active means inhibition above about 30%; inconclusive means no clear call, values can overlap the other calls; inactive means below that.

SMILES | 3CLpro inhibitor | BJeLR viability | BoNT A protease | Anthrax LF inh2 | BoNT F protease | Bead autofluor
CCOc1ccc(N(CCC#N)S(=O)(=O)c2ccc(OC)cc2)cc1 | 0 | 0 | 0 | 0 | 0 | 20566
Cc1ccc(C(=O)Nc2cc3ccccc3oc2=O)cc1 | 0 | 0 | 0 | 0 | 0 | 0
Cc1ccc(OCCN(C)C(=O)C2CCC(=O)N(CCCN3CCCC3=O)C2)cc1 (stereo unspecified) | 0 | 0 | 0 | 0 | 0 | 0
CCC1(C)Cc2c(C#N)c(N)n(-c3ccccc3)c(=S)c2CO1 (stereo unspecified) | 0 | 0 | 0 | 0 | 0 | 0
Cc1ccnc(-n2c(C)cc(C=C3C(=O)N(C)C(=S)N(C)C3=O)c2C)c1 | 0 | 0 | 31.6 | 0 | 0 | 0
CC(C)(C)NC(=O)C(c1ccccc1F)N(Cc1ccco1)C(=O)c1csnn1 (stereo unspecified) | 0 | 0 | 0 | 0 | 0 | 16964
COc1ccccc1-c1cc(C(=O)Nc2cc(C)nn2-c2ccccc2)no1 | 0 | 0 | 0 | 0 | 0 | 20928
O=C1/C(=C/c2ccc([N+](=O)[O-])cc2)C=C(c2ccccc2)N1c1ccc(O)cc1 | 0 | 0 | 0 | 0 | 0 | 22121
Cc1ccc(S(=O)(=O)NCC(=O)N(CC(=O)NCc2ccco2)Cc2cccs2)cc1 | 0 | 0 | 0 | 0 | 0 | 20378
CCOc1cc(C(=O)Nc2cc(C)ccn2)cc(OCC)c1OCC | 0 | 0 | 0 | 0 | 0 | 0
CS(=O)(=O)N(CC(=O)N1CCCC1)c1cc(Cl)c(Cl)cc1Cl | 0 | 0 | 0 | 0 | 0 | 22315
COCCn1c(Cc2ccccc2)nnc1SCC(=O)NC1CCCCC1 | 0 | 0 | 0 | 0 | 0 | 0
CCCCN1CC(=O)N2Cc3[nH]c4ccccc4c3C[C@H]2C1=O | 0 | 0 | 0 | 0 | 0 | 0
O=C(Nc1ccc(N2CCN(C(=O)c3ccc(Cl)cc3)CC2)cc1)c1cc2ccccc2o1 | 0 | 0 | 0 | 0 | 0 | 21324
O=C(NC1CCCC1)c1cnn2c(C(F)(F)F)cc(-c3ccco3)nc12 | 0 | 0 | 0 | 0 | 0 | 20185
Cc1nn(-c2ccccc2)c(C)c1/C=N/NC(=O)c1cc(-c2ccc(Br)s2)[nH]n1 | 0 | 0 | 0 | 0 | 0 | 21752
CCN(CC)C1CC(=O)N(c2cccc(Cl)c2)C1=O (stereo unspecified) | 0 | 0 | 0 | 0 | 0 | 0
O=c1oc2cc(OCc3nn[nH]n3)ccc2c2c1CCCC2 | 0 | 0 | 0 | 0 | 0 | 18827
O=C1NN=C(CSc2n[nH]c(=S)s2)CS1 | 0 | 0 | 0 | 0 | 0 | 0
Cc1ccc(OCC(=O)Nc2nnc(C3CCCO3)s2)c(Br)c1 (stereo unspecified) | 0 | 0 | 0 | 0 | 0 | 0
Cc1ccc(/C=[N+](\[O-])c2ccc(N(C)C)cc2)c2nsnc12 | 0 | 0 | 0 | 0 | 0 | 0
O=Cc1cc2ccccc2nc1SCc1ccc(Cl)cc1 | 0 | 63 | 0 | 0 | 0 | 0
COCCNC(=S)N/N=C(\C)c1ccc(-n2ccnc2)cc1 | 0 | 0 | 0 | 0 | 0 | 0
CCOc1ccc(C(=O)NCC2OCCc3ccccc32)cc1 (stereo unspecified) | 0 | 0 | 0 | 0 | 0 | 0
Cc1ccc(NC(=O)c2c(C(F)(F)F)nn(C)c2SCc2cccc(C(F)(F)F)c2)cc1C | 0 | 0 | 0 | 0 | 0 | 16554
SMILES | 3CLpro inhibitor | BJeLR viability | BoNT A protease | Anthrax LF inh2 | BoNT F protease | Bead autofluor
CC(C)Cn1c(N)c(C(=O)CSc2nnc(C3CC3)n2C2CC2)c(=O)n(C)c1=O | - | - | 0 | 0 | 0 | 0
O=C(/C=C\c1ccc(-c2ccccc2)o1)c1ccccc1 | 0 | 0 | 66 | 0 | 0 | 0
CNc1c([N+](=O)[O-])cnn1-c1ccc(Cl)cc1Cl | 0 | 0 | 0 | 0 | 0 | 18639
CCCCNC1c2ccccc2C(=O)N1Cc1ccccc1 (stereo unspecified) | 0 | 0 | 0 | 0 | 0 | 0
Cc1cc(C)c2c(=O)[nH]c(SCC(=O)N3CCCCC3)nc2n1 | 0 | 0 | 0 | 0 | 0 | 21909
COc1ccc(CC(=O)NNC(=O)c2c(-c3ccccc3Cl)noc2C)cc1OC | 0 | 0 | 0 | 0 | 0 | 0
Cc1ccsc1C(=O)NCCc1nnc2ccccn12 | 0 | 0 | 0 | 0 | 0 | 0
O=C(NCc1n[nH]c(=S)n1-c1ccccc1)c1ccco1 | 0 | 0 | 0 | 0 | 0 | 19724
COc1cc(CN2CCN(c3cccc(Cl)c3)CC2)cc(OC)c1OC | 0 | 0 | 0 | 0 | 0 | 25470
O=C(Nc1ccccc1)NC1(C(=O)NCc2ccc3c(c2)OCO3)CCCCC1 | 0 | 0 | 0 | 0 | 0 | 22677
COCCCN1C(=O)c2ccccc2C1C(=O)NC1CCCCCC1 (stereo unspecified) | 0 | 0 | 0 | 0 | 0 | 22972
C#CCSc1nnc(-c2cccc3ccccc23)o1 | 0 | 0 | 0 | 0 | 0 | 16238
COc1ccccc1C(O)P(=O)(OCC(C)C)c1ccc(N(C)C)cc1 (stereo unspecified) | 0 | 0 | 0 | 0 | 0 | 0
CCN1C(=O)c2ccc(-c3nc4ccccc4c(=O)o3)cc2C1=O | 0 | 0 | 0 | 0 | 0 | 0
CC(=O)Nc1ccc(NC(=O)c2ccco2)cc1 | 0 | 0 | 0 | 0 | 0 | 22348
COc1ccc(-c2cc(CC3(C(=O)O)CCN(C(=O)OC(C)(C)C)CC3)on2)c(OC)c1 | 0 | 0 | 0 | 0 | 0 | 0
CCN(CC)CCNC(C(=O)Nc1cccc(C(C)=O)c1)c1ccccc1 (stereo unspecified) | 0 | 0 | 0 | 0 | 0 | 0
COc1ccc(N2CCN(Cc3oc(CO)cc(=O)c3O)CC2)cc1 | 0 | 0 | 0 | 0 | 0 | 0
COC(=O)CNC(=O)CNC(=O)Nc1ccccc1 | 0 | 0 | ? | 0 | 0 | 19345
NC(=S)Nc1cc2ccccc2c2ccccc12 | 0 | 0 | ? | 0 | 0 | 19680
Cn1cc(CN2CCN(c3ccccc3)CC2)c2ccccc21 | 0 | 0 | 0 | 0 | 0 | 21941
COC(=O)CCCCNC(=O)Nc1ccccc1 | 0 | 0 | 0 | 0 | 0 | 0
O=C(O)c1ccc2c(c1)C(c1ccccc1)OC2=O (stereo unspecified) | 0 | 0 | 0 | 0 | 0 | 16408
COc1ccc(/C=N/OC/C(O)=C(\C#N)c2nc3ccccc3[nH]2)cc1OC | 0 | 0 | 0 | 0 | 0 | 0
CCn1c2ccccc2c2cc(NC(=O)CSc3nnc(-c4ccc(OC)cc4)n3N)ccc21 | 0 | 0 | 0 | 0 | 0 | 24502
COc1ccc(-c2ccc(C3C(C#N)=C(N)Oc4n[nH]c(C)c43)o2)cc1 (stereo unspecified) | 0 | 0 | ? | 0 | 0 | 21391
